Source: PubChem BioAssay (Tox21)
Values joined by “and” are separate entries in the source; they are usually repeats but may differ in a detail not shown here. Equal values may be shown once. Records with an inconclusive call do not appear. A call without a number means that no potency is given here. Some compounds were tested as several samples or in several runs, with calls that do not always agree. Active and inactive are the calls of the source. Unless noted, calls follow the shape of the dose curve; as a rule, active = well fitted curve in the direction sought with a large enough effect in the repeat runs; inconclusive = weak or mixed curves; inactive = no such curve, though single readings can be large; an effect the other way counts as inactive or inconclusive.

What was measured:
[1] = qHTS assay to identify small molecule antagonists of the estrogen related receptor (ERR) signaling pathway from Tox21 library - cell viability counter screen (AID 1224834); also: nearly all actives have a fitted effect of over 30% in size
Outline: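 Multiplexed viability counter screen in ERR cells: 17.5 h compound exposure at 37 C, CellTiter-Fluor added, 30 min at 37 C/5% CO2, fluorescence read.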

[2] = target: Luciferin 4-monooxygenase (Photinus pyralis) (UniProt P08659); test: qHTS assay to identify small molecule inhibitors of firefly luciferase (AID 1224835); also: nearly all actives have a fitted effect of over 25% in size; also: potency is read from the fitted curve at half-maximal effect
Sequence of Luciferin 4-monooxygenase (Photinus pyralis) (P08659 whole entry, looked up): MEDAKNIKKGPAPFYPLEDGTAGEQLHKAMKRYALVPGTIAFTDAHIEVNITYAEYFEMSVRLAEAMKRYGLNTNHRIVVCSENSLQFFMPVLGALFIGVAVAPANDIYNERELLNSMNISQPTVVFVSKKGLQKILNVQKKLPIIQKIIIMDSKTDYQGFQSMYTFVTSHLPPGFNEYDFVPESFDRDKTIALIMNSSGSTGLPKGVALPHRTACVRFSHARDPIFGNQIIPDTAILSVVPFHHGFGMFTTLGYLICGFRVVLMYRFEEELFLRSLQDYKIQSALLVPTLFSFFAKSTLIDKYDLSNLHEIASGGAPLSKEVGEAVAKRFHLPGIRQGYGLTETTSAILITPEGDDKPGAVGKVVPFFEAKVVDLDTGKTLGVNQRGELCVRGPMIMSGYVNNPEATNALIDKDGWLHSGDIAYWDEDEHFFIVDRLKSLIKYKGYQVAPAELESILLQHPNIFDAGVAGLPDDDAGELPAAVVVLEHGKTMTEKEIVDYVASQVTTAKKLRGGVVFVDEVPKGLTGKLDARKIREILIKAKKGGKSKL
Outline: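 Inhibition of purified Photinus luciferase is measured by luminescence. Substrate levels (D-luciferin, ATP) sit at their KM values. Each compound is tested in a concentration series.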

[3] = qHTS assay to identify small molecule agonists of the constitutive androstane receptor (CAR) signaling pathway - cell viability counter screen (AID 1224836); also: nearly all actives have a fitted effect of over 45% in size
Outline: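 23 h treatment, 37 C, 5% CO2. Cell line: HepG2 stably expressing hCAR with a CYP2B6-2.2kb construct. Co-treatment: PK11195, 0.75 uM final. Read-out: CellTiter-Fluor fluorescence intensity.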

[4] = qHTS assay to identify small molecule antagonists of the constitutive androstane receptor (CAR) signaling pathway - cell viability counter screen (AID 1224837); also: nearly all actives have a fitted effect of over 45% in size
Outline: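 Read-out: CellTiter-Fluor fluorescence after 23 hr at 37 C/5% CO2. Cells: HepG2 double-stable for hCAR and CYP2B6-2.2kb. Compounds tested at 15 concentrations in the presence of CITCO, final concentration 50 nM.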

[5] = qHTS assay to identify small molecule antagonists of the estrogen related receptor signaling pathway with the pleiotropic PPARgamma coactivator (PGC) from Tox21 10K library - cell viability counter screen (AID 1224840; active = well fitted cell-killing curve with a large enough effect in the repeat runs, not every such curve was filed as active; also: nearly all actives have a fitted effect of over 40% in size)
Outline: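 Fluorescence read-out of CellTiter-Fluor viability reagent, added after cells had been exposed to compound in DMSO for 17.5 h at 37 C; 30 min development at 37 C/5% CO2. Cells: PGC/ERR line, 2,000/well.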

[6] = qHTS assay to identify small molecule antagonists of the estrogen related receptor signaling pathway with the pleiotropic PPARgamma coactivator (PGC) from Tox21 10K library (AID 1224841; call rule not given here; also: actives are mostly falling curves and most rising ones were filed inactive; nearly all actives have a fitted effect of over 50% in size; also: potency is read from the fitted curve at half-maximal effect)
Outline: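 Luminescence read-out (One-Glo luciferase reagent, 30 min at room temperature) from PGC/ERR cells exposed to DMSO-dissolved test compounds for 18 h at 37 C; cells, 2,000 per well, had been preincubated 6 h before compound transfer.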

[7] = qHTS assay to identify small molecule agonists of the estrogen related receptor signaling pathway with the pleiotropic PPARgamma coactivator (PGC) from Tox21 10K library (AID 1224842); also: nearly all actives have a fitted effect of over 15% in size
Outline: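 Luminescence from One-Glo (30 min, room temperature) measured after PGC/ERR cells had 18 h at 37 C with pinned compound (23 nL in DMSO). Cells had been seeded at 2,000 per well and pre-incubated 6 h.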

[8] = qHTS assay to identify small molecule agonists of the hypoxia (HIF-1) signaling pathway - cell viability counter screen (AID 1224844; calls by dose curve; also: nearly all actives have a fitted effect of over 50% in size)
Outline: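 CellTiter-Glo luminescence read-out, 30 min RT, taken in the same wells as the beta-lactamase HRE reporter assay; HRE-bla ME-180 cells, 0.5% dialyzed FBS, 17 hr compound treatment at 37C, 5% CO2.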

[9] = qHTS assay to identify small molecule agonists of H2AX (AID 1224845; active = well fitted activation curve with a large enough effect in the signal ratio in the repeat runs, not every such curve was filed as active; the % refers to the signal ratio)
Outline: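 Phospho-H2AX Ser139 measured by HTRF (ex 320 nm; em 665 and 620 nm) after 24 hr antibody incubation. Compounds, 15 concentrations, 0.76% DMSO, were applied to CHO-K1 cells for 3hr at 37C before lysis.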

[10] = qHTS assay to identify small molecule agonists of the hypoxia (HIF-1) signaling pathway (AID 1224846; active = well fitted activation curve with a large enough effect in the signal ratio in the repeat runs, not every such curve was filed as active; the % refers to the signal ratio)
Outline: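 Beta-lactamase FRET read-out (CCF4-AM substrate) from ME-180 cells carrying an HRE-driven bla reporter, after 17 hrs compound exposure at 37C/5% CO2. Cells were seeded at 2,000 per well in 0.5% dialyzed FBS medium and preincubated 5 hrs.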

[11] = qHTS assay to identify small molecule agonists of H2AX - cell viability counter screen (AID 1224847; calls by dose curve; also: nearly all actives have a fitted effect of over 30% in size; also: potency is read from the fitted curve at half-maximal effect)
Outline: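 Compounds tested at 15 concentrations were incubated 3 hr at 37C with wild-type CHO-K1 cells; cellular ATP-based luminescence (CellTiter-Glo) indicated viability.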

[12] = qHTS assay to identify small molecule antagonists of the estrogen related receptor (ERR) signaling pathway from Tox21 library (AID 1224848); also: nearly all actives have a fitted effect of over 50% in size; also: potency is read from the fitted curve at half-maximal effect
Outline: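 Luciferase luminescence (ONE-Glo, 30 min room temperature) was the read-out. Cells of the NTP-supplied ERR line, 2,000 per well, were given 6 h at 37 C before compound addition in DMSO and 18 h exposure at 37 C.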

[13] = qHTS assay to identify small molecule agonists of the estrogen related receptor (ERR) signaling pathway from Tox21 library (AID 1224849; calls by dose curve; also: nearly all actives have a fitted effect of over 15% in size); settings: ERR reporter cell line, ONE-Glo luciferase, 18 h; at 92.4 µM (top of the series)
Outline: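 Luminescence readout (ONE-Glo, 30 min RT) after 18 h compound exposure at 37 C of NTP-supplied ERR reporter cells; cells were plated 6 h before compound addition by pin tool.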

[14] = qHTS RealTime-Glo MT Cell Viability Assay in HepG2 cells - 24 hour (AID 1224867); also: nearly all actives have a fitted effect of over 50% in size
Outline: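 Tox21 10K library screened in qHTS format on HepG2 cells carrying RealTime-Glo reagents. Compounds were added after a 5 h preincubation, and the luminescent signal from continuous culture was measured repeatedly during 40 h treatment.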

[15] = qHTS RealTime-Glo MT Cell Viability Assay in HEK293 cells - 32 hour (AID 1224868); also: nearly all actives have a fitted effect of over 50% in size; also: potency is read from the fitted curve at half-maximal effect
Outline: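 Luminescence generated by NanoLuc from substrate produced by living HEK293 cells served as the viability signal. Each value reflects the reading at its stated time point during continuous 40 h compound exposure at 37 C.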

[16] = A CellTox Green Cytotoxicity Assay to monitor cytotoxicity in HEK293 cells - 0 hour (AID 1224869); also: nearly all actives have a fitted effect of over 50% in size
Outline: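 Read-out: fluorescence of a cell-impermeant cyanine dye staining DNA of dead cells, proportional to cytotoxicity. HEK293, 600 cells/well with reagent, compound (23 nL DMSO) added after 5 h; reads at 0, 8, 16, 24, 32, 40 h.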

[17] = target: Thyrotropin receptor (Homo sapiens) (UniProt P16473); test: qHTS assay to identify small molecule agonists of the thyroid stimulating hormone receptor (TSHR) signaling pathway (AID 1224843; calls by dose curve; also: nearly all actives have a fitted effect of over 45% in size; also: potency is read from the fitted curve at half-maximal effect)
Sequence of Thyrotropin receptor (Homo sapiens) (P16473 whole entry, looked up): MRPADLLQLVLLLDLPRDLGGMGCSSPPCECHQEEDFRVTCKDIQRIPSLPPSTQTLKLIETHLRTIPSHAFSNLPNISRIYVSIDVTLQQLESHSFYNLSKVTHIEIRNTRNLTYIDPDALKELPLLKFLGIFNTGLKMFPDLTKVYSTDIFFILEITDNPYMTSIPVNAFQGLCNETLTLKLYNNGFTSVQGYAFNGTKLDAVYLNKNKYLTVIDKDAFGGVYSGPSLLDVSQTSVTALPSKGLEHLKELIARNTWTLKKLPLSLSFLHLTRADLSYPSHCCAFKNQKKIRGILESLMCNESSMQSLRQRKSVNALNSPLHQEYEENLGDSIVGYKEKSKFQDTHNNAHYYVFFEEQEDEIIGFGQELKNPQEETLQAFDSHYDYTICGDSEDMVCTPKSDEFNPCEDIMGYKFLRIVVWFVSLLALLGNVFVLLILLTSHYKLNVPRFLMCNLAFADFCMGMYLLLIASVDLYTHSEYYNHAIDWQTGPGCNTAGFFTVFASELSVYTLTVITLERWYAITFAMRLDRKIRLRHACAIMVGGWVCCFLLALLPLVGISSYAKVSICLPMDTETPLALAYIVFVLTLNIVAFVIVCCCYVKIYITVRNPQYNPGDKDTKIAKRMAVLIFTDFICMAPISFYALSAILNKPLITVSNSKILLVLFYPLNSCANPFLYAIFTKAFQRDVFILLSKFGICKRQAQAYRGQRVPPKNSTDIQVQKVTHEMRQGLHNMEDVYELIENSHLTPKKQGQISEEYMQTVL
Outline: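 Agonist activity read as cAMP rise via d2/cryptate HTRF competition, 1 h room-temperature detection, in HEK293 cells expressing TSHR. Fifteen-point titrations, each run in triplicate, with a 30 min room-temperature incubation beforehand.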

[18] = target: Nuclear receptor subfamily 1 group I member 3 (Homo sapiens) (UniProt Q14994); test: qHTS assay to identify small molecule antagonists of the constitutive androstane receptor (CAR) signaling pathway (AID 1224838);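 also: HepG2 cells stably expressing hCAR with CYP2B6 luciferase reporter stimulated by CITCO; nearly all actives have a fitted effect of over 40% in size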
Sequence of Nuclear receptor subfamily 1 group I member 3 (Homo sapiens) (Q14994 whole entry, looked up): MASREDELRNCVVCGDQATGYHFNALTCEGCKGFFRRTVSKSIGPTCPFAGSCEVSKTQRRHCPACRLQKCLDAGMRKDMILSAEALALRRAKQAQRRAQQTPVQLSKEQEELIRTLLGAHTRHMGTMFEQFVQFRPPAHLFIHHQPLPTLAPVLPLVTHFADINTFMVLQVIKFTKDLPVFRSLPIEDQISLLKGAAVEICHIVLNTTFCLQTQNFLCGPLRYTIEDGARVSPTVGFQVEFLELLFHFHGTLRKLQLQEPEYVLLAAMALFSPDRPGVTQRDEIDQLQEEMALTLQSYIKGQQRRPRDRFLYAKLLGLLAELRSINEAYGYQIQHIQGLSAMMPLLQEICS
Outline: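 Read-out: ONE-Glo luciferase luminescence after 30 min at room temperature. HepG2-CYP2B6-hCAR double-stable cells, compounds in 15-point titration plus 50 nM CITCO final, 24 h at 37 C/5% CO2.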

[19] = target: Nuclear receptor subfamily 1 group I member 3 (Homo sapiens) (UniProt Q14994); test: qHTS assay to identify small molecule agonists of the constitutive androstane receptor (CAR) signaling pathway (AID 1224839); also: nearly all actives have a fitted effect of over 15% in size; also: potency is read from the fitted curve at half-maximal effect;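 as to activation: HepG2 cells stably carrying human CAR and a CYP2B6 luciferase reporter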
Outline: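 Compounds tested at 15 concentrations on HepG2 cells stably harbouring hCAR and CYP2B6-2.2kb reporter constructs, co-treated with PK11195 (0.75 uM final), 24 h at 37 C; luminescent reporter signal quantified.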

Structure (SMILES) | Potency [1] | Potency [2] | Potency [3] | Potency [4] | Potency [5] | Potency [6] | Potency [7] | Potency [8] | Potency [9] | outcome [10] | Potency [11] | Potency [12] | activity change, positive = activation [13] | Potency [14] | Potency [15] | Potency [16] | Potency [17] | Potency [18] | Potency [19]
Brc1ccc(Oc2cc(Br)c(Br)cc2Br)c(Br)c1 | inactive | inactive | inactive | inactive | inactive | inactive | inactive | inactive | inactive | inactive | inactive | inactive | -14.5% (inactive) | inactive | 43.6 µM (active) | inactive | – | – | –
c1ccc(NNc2ccccc2)cc1 | inactive | 25.4 µM (active) and 17.8 µM (active) | inactive | inactive | inactive | inactive | inactive | inactive | inactive | inactive | inactive | inactive | 2.54% (inactive) and 6.77% (inactive) | inactive | inactive | inactive | inactive | – | –
CCOc1cc(Oc2ccc(C(F)(F)F)cc2Cl)ccc1[N+](=O)[O-] | inactive | inactive | – | inactive | inactive | 55.1 µM (active) and inactive | inactive | inactive | inactive | inactive | inactive | – | -29.7% (inactive) and -19.5% (inactive) | inactive | – | inactive | – | inactive | inactive
O=[N+]([O-])c1cccc2ccccc12 | inactive | inactive | – | inactive | inactive | inactive | inactive | inactive | inactive | inactive | inactive | inactive | -1.67% (inactive) and -0.342% (inactive) | inactive | inactive | inactive | inactive | inactive | inactive
CCCCCCCCCCCOC(=O)c1ccccc1C(=O)OCCCCCCCCCCC | inactive | inactive | inactive | inactive | inactive | – | – | inactive | inactive | inactive | inactive | – | – | inactive | inactive | inactive | inactive | – | –
Oc1ccc(-c2ccccc2)cc1 | inactive | 39.4 µM (active) and 39.9 µM (active) | – | inactive | inactive | inactive | inactive | inactive | inactive | inactive | – | inactive | 1.81% (inactive) | inactive | – | inactive | inactive | inactive | 53.8 µM (active) and 54.5 µM (active)
OCC(O)CO | inactive | inactive | inactive | inactive | inactive | inactive | inactive | inactive | inactive | inactive | inactive | inactive | 2.36% (inactive) and 0.0013% (inactive) | inactive | – | inactive | inactive | – | –
C=C(C)C(=O)OCC1CO1 (stereo not given) | inactive | inactive | – | inactive | inactive | inactive | inactive | inactive | inactive | inactive | inactive | inactive | -2.17% (inactive) and 2.32% (inactive) | inactive | inactive | inactive | inactive | inactive | inactive
Oc1cc(Cl)c(Cl)cc1Cl | inactive | inactive | inactive | inactive | inactive | – | – | inactive | inactive | inactive | 100 µM (active) and inactive | – | – | inactive | – | inactive | inactive | – | –
CCCCN(CC)c1c([N+](=O)[O-])cc(C(F)(F)F)cc1[N+](=O)[O-] | inactive | inactive | inactive | inactive | inactive | inactive | inactive | inactive | inactive | inactive | inactive | inactive | -0.494% (inactive) and 5.99% (inactive) | inactive | inactive | inactive | 8.77 µM (active) and 12.2 µM (active) | inactive | –
O=C(CCl)c1ccccc1 | inactive | inactive | inactive | inactive | inactive | – | – | inactive | inactive | inactive | – | – | – | inactive | inactive and 49 µM (active) | inactive | 69.6 µM (active) | – | –
CC(C)c1ccc(CO)cc1 | inactive | inactive | inactive | inactive | inactive | inactive | inactive | inactive | inactive | inactive | inactive | inactive | 2.78% (inactive) and -0.788% (inactive) | inactive | – | inactive | inactive | – | –
ClC1C(Cl)C(Cl)C(Cl)C(Cl)C1Cl (stereo not given) | inactive | inactive | inactive | inactive | inactive | inactive and 68.6 µM (active) | inactive | inactive | inactive | inactive | – | inactive and 48.6 µM (active) | – | inactive | – | inactive | – | – | –
CCN(CC)C(=O)/C(Cl)=C(\C)OP(=O)(OC)OC | inactive | inactive | inactive | inactive | inactive | – | – | inactive | inactive | inactive | inactive | – | – | inactive | inactive | inactive | inactive | – | –
CCOC(=O)C(C)OC(=O)c1cc(Oc2ccc(C(F)(F)F)cc2Cl)ccc1[N+](=O)[O-] (stereo not given) | inactive | inactive | – | inactive | inactive | 24.2 µM (active) | inactive | inactive | inactive | inactive | inactive | 21.6 µM (active) | -45.1% (inactive) and -19.8% (inactive) | inactive | 30.7 µM (active) | inactive | – | inactive | 54.2 µM (active) and inactive
